Results as given in the supplement of paper PMC13380429.

Test system: Vero E6 infected with SARS-CoV-2
Assay: morphology score (similarity to uninfected cells); higher = more like uninfected cells
Conditions: 24 h

Row | Compound | morphology score
1 | OCCC#Cc1nc(-c2ccc(F)cc2)c(-c2ccncc2)n1CCCc1ccccc1 (10 µM) | 0.0292
2 | C[C@@H](N)Cc1c[nH]c2ccc(O)cc12 [alpha-methylserotonin] (10 µM) | 0.251
3 | Cc1ccc(-c2n[nH]c3c2C(c2cccc(O)c2)N(c2ccc(C(=O)O)cc2)C3=O)cc1 (centres undefined) (10 µM) | 0.169
4 | CC1(C)Oc2ccc(C#N)cc2[C@@H](N2CCCC2=O)[C@@H]1O [levcromakalim] (10 µM) | 0.221
5 | NC(N)=Nc1nc(CSCC/C(N)=N/S(N)(=O)=O)cs1 [famotidine] (10 µM) | -0.0119
6 | CC(C)c1nc(N(C)S(C)(=O)=O)nc(-c2ccc(F)cc2)c1/C=C/[C@@H](O)C[C@@H](O)CC(=O)O [rosuvastatin] (0.833333 µM) | 0.322
7 | Cc1cc(-c2ncc(CC(=O)Nc3ccc(-c4cnccn4)cn3)cc2C)ccn1 (10 µM) | -0.0828
8 | O=C(C[S+]([O-])Cc1ccco1)NC/C=C\COc1cc(CN2CCCCC2)ccn1 (centres undefined) [lafutidine] (10 µM) | 0.0534
9 | CC1(C)S[C@@H]2[C@H](NC(=O)[C@H](NC(=O)N3CCNC3=O)c3ccccc3)C(=O)N2[C@H]1C(=O)O [azlocillin] (10 µM) | -0.0252
10 | CCCCCCCCCCCCCCCC[n+]1ccccc1 [cetylpyridinium] (0.833333 µM) | 0.0939
11 | Cc1ccc(S(=O)(=O)NC2c3ccccc3Oc3ccccc32)cc1 (10 µM) | 0.173
12 | O=C1c2c(O)cccc2C([C@@H]2O[C@H](CO)[C@@H](O)[C@H](O)[C@H]2O)c2cc(CO)cc(O)c21 (some centres undefined) [aloin] (10 µM) | -0.243
13 | N#CCCCSC(=N)N [kevetrin] (10 µM) | 0.195
14 | CC(C)(C)c1ccc(O)cc1 [4-tert-butylphenol] (10 µM) | 0.0892
15 | Cc1c(Cl)cccc1Nc1ccccc1C(=O)O [tolfenamic-acid] (10 µM) | 0.00971
16 | CC(O)(P(=O)(O)O)P(=O)(O)O [etidronic-acid] (10 µM) | 0.115
17 | COc1ccc(CCN)cc1OC [homoveratrylamine] (10 µM) | -0.0152

Row | Compound | morphology score
18 | O=C(OOC(=O)c1ccccc1)c1ccccc1 [benzoyl-peroxide] (10 µM) | -0.0426
19 | CCC(=O)NC1CCc2cccc(OC)c2C1 (centres undefined) (10 µM) | -0.0478
20 | Cc1cc(-c2cc(O)ccc2Cl)cc2nnc(Nc3ccc(OCCN4CCCC4)cc3)nc12 (0.833333 µM) | -0.04
21 | CNS(=O)(=O)CCc1ccc2[nH]cc(C3CCN(C)CC3)c2c1 [naratriptan] (10 µM) | 0.0727
22 | c1nc(CC2CCNCC2)c[nH]1 [immepip] (10 µM) | 0.0471
23 | O=C(O)[C@H]1O[C@@H](Oc2cc3oc(-c4ccccc4)cc(=O)c3c(O)c2O)[C@H](O)[C@@H](O)[C@@H]1O [baicalin] (10 µM) | 0.165
24 | O=C(NCNC(=O)NC1C(=O)NC(=O)N1CO)NC1C(=O)NC(=O)N1CO (centres undefined) [imidurea] (10 µM) | -0.0758
25 | COc1cccc([C@H](O)C2CCN(CCc3ccc(F)cc3)CC2)c1OC [volinanserin] (10 µM) | -0.147
26 | CN[C@@H](C)[C@H]1[C@H](O)C[C@@]2(C)[C@@H]3CC[C@H]4C(C)(C)[C@@H](NC)CC[C@@]45C[C@@]35CC[C@]12C [cyclovirobuxin-D] (10 µM) | 0.331
27 | C[C@]12CC[C@@H]3c4ccc(O)cc4CC[C@H]3[C@@H]1C[C@@H](O)[C@@H]2O [estriol] (10 µM) | -0.0117
28 | CCCOC(C(=O)OC1CCN(C)CC1)(c1ccccc1)c1ccccc1 [propiverine] (10 µM) | 0.677
29 | CC(C)NC[C@@H](O)COc1ccccc1-n1cccc1 (racemic) [isamoltane] (10 µM) | -0.204
30 | CCCNS(=O)(=O)Nc1ncnc(OCCOc2ncc(Br)cn2)c1-c1ccc(Br)cc1 [macitentan] (10 µM) | -0.0952
31 | CC(C)=CCc1c(O)cc(O)c2c(=O)c(O)c(-c3ccc(C(F)(F)F)cc3)oc12 (0.833333 µM) | 0.14
32 | CCOC1O[C@H]([C@@H](COCc2ccccc2)OCc2ccccc2)[C@H](OCc2ccccc2)[C@H]1O (some centres undefined) [tribenoside] (10 µM) | -0.0493
33 | CCCCCCCCCCCC(=O)N(CCO)CCO [lauric-diethanolamide] (10 µM) | -0.121
34 | CC[C@@H](c1ccc(F)c(F)c1)n1c(C(=O)OC)c(-c2ccno2)[nH]c1=S (10 µM) | -0.0397
